Screening data (PubChem)
The list is not random: actives were taken first. Their share in the collection is about 4.7%.
DUSP3 inh: VHR1 phosphatase inhibitors, primary screen, biochemical, absorbance, uHTS; recombinant VHR phosphatase, pNPP absorbance; inhibition, % at 13.3 µM; 0.52% of 290,000 active; AID 1654, 2009; in the data active means inhibition above about 50%
Target sequence (P51452 whole entry, looked up): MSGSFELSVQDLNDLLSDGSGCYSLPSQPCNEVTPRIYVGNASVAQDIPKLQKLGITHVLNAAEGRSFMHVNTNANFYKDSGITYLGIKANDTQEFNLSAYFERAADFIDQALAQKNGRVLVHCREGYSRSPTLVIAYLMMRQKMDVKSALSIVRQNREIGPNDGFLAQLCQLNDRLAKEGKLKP
GDH-TPI counter: GDH-TPI coupling enzyme inhibitors, primary screen, artefact control for M. tuberculosis FBA inhibitor project, biochemical, absorbance, full deck. GDH-TPI coupled enzyme counterscreen, NADH absorbance. inhibition, % at 4.8 µM. AID 588335, 2011. 1.2% of 360,000 active
RecA splice inh: Mtb RecA intein splicing inhibitors, primary screen, biochemical, fluorescence, HTS | Protein RecA (Mycobacterium tuberculosis (strain ATCC 25618 / H37Rv)), P9WHJ3 | cell-free RecA intein splicing | inhibition, % (test concentration not listed) | 0.75% of 290,000 active; in the data active means inhibition above about 30%
SARS 3CLpro inh: SARS-CoV 3CLpro protease inhibitors, primary screen, biochemical, quenched FRET | Replicase polyprotein 1ab (Severe acute respiratory syndrome coronavirus), P0C6X7 | recombinant SARS-CoV 3CLpro, quenched FRET peptide cleavage | inhibition, % at 6 µM | 0.14% of 290,000 active | AID 1706, 2009; in the data active means inhibition above about 12%
CCHF vOTU inh-1: CCHFV vOTU protease inhibitors, primary screen, biochemical, Pep-AMC substrate, fluorescence. Crimean-Congo hemorrhagic fever virus L polyprotein viral ovarian tumor (vOTU) protease …. 0.55% of 370,000 active. AID 651958, 2012. inhibition, % at 11.5 µM
Mtb FBA inh: Mtb FBA enzyme inhibitors, primary screen, biochemical, fluorescence, strain H37Rv; Fructose-bisphosphate aldolase (Mycobacterium tuberculosis (strain ATCC 25618 / H37Rv)), …; inhibition, % at 1 µM; 2.3% of 360,000 active; purified M. tuberculosis FBA, fluorescence read-out; in the data active means inhibition above about 27%
Target sequence (P9WQA3 whole entry, looked up): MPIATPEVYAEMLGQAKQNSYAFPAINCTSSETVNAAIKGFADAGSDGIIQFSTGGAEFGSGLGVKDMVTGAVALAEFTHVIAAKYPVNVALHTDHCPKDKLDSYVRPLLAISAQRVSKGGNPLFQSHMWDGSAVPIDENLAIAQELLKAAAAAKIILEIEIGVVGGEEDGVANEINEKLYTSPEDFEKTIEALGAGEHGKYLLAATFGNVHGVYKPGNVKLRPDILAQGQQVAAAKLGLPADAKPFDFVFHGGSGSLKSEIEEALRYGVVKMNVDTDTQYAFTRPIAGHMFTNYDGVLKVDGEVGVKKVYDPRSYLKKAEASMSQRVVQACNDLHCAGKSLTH
CCHF vOTU inh-2: CCHFV vOTU protease inhibitors, confirmation, biochemical, Pep-AMC substrate, fluorescence | Recombinant CCHFV vOTU | 17% of 1,900 active | inhibition, % at 11.5 µM | shares compounds with CCHF vOTU inh-1
Numbers stand for hits; n = inactive; x = no result shown. Unless noted, no stated cut-off is given here; in the data, active means inhibition above about 30%; inactive means the rest.

SMILES | DUSP3 inh | GDH-TPI counter | RecA splice inh | SARS 3CLpro inh | CCHF vOTU inh-1 | Mtb FBA inh | CCHF vOTU inh-2
CC(=O)Nc1ccc2nc(NC(=O)COc3ccccc3C)sc2c1 | n | n | n | n | n | n | x
CC(Nc1cccc2ccccc12)C(=O)N/N=C/c1ccccn1 (configuration not stated) | n | n | n | n | 114 | n | n
COc1ccc(-c2coc3c(CN4CCCCC4)c(O)c(CN4CCCCC4)c(O)c3c2=O)cc1 | n | x | n | n | x | x | x
C[C@@H]1CN([C@@H](C)CO)C(=O)CCCn2nncc2CO[C@H]1CN(C)Cc1ccc(Cl)c(Cl)c1 | x | n | x | x | n | n | x
CC(C)(C)S(=O)(=O)N1C[C@@H]2CC(=O)C(CCO)=C2[C@H]1CCO | x | x | x | x | n | x | x
CCCCC[C@H](C)N1C[C@H](COCc2ccccc2)Oc2cc(N3CC[C@@H](N(C)C)C3)ccc2S1(=O)=O | x | x | x | x | 36.7 | x | n
COc1ccc(C(=O)NC(=S)Nc2ccc(S(=O)(=O)Nc3cc(OC)nc(OC)n3)cc2)cc1 | n | n | n | n | n | n | x
CSc1nc(-c2ccco2)nn1S(C)(=O)=O | n | n | n | n | 36 | n | n
O=C1OC(Nc2cc(Br)cc3cccnc23)c2ccccc21 (configuration not stated) | n | n | n | n | 111 | n | 100
CSCCC(NS(=O)(=O)c1ccccc1)C(=O)OCc1cc(=O)oc2cc(O)ccc12 (configuration not stated) | x | n | n | x | n | n | x
CCOC(=O)[C@H]1NN=C(C(=O)OC)[C@@H]1c1ccccc1 | n | n | n | n | n | n | x
COC(=O)C1=C(C)N(C)C(=NCC2CC2)NC1c1ccccc1 (configuration not stated) | x | x | x | x | 31.5 | x | n
CCN=C1NC(c2ccc(F)cc2)C(C(=O)OC)=C(C)N1Cc1cccc(C(F)(F)F)c1 (configuration not stated) | x | x | x | x | 36.1 | x | n
Cc1ccc(S(=O)(=O)Nc2cc(Cl)c(O)c3ncccc23)cc1 | n | n | n | n | 30 | n | n
FC(F)(F)c1cc(Cl)c2nc(-c3cccc(Cl)c3)c(Cc3cccc(Cl)c3)n2c1 | x | x | x | x | n | x | x
OC(c1ccccc1)(c1ccccc1)C1CCN(CCCOc2cccc(Cl)c2)CC1 | x | x | x | x | 37.5 | x | n
O=C(Oc1ccc2[nH]cc(CCN3C(=O)c4ccccc4C3=O)c2c1)c1ccco1 | n | n | n | n | 36 | n | n
CCCCC[C@@H](C)N1C[C@@H](COCc2ccccc2)Oc2cc(N3CC[C@@H](O)C3)ccc2S1(=O)=O | x | x | x | x | 30.9 | x | n
CN(C)CCCn1c2c(c(SCC(=O)Nc3ccc4c(c3)OCCO4)nc1=O)CCC2 | x | n | n | x | n | n | x
COc1ccc2oc(C(=O)OCC(=O)Nc3ccccc3OC)c(C)c2c1 | x | n | n | x | x | n | x
NC(=O)C1C(=O)c2ccccc2C1(C[N+](=O)[O-])c1ccccc1 (configuration not stated) | x | n | x | x | 46 | n | n
N#CCCN(CCC#N)C(=O)c1ccc(Cl)cc1 | n | n | n | n | 36 | n | n
CN(Cc1ccccc1)C(=O)c1ccc(NC(=O)Cc2cccc(NC(=O)C3CCN(C(=O)C4CCCC4)CC3)c2)cc1 | x | n | x | x | n | n | x
COc1ccc(CCn2c(=N)c(C(=O)NCc3ccco3)cc3c(=O)n4ccccc4nc32)cc1OC | x | n | x | x | n | n | x
CC1(Cc2ccccc2OC(F)(F)F)C(=O)Nc2ccc(-c3ccsc3)cc21 (configuration not stated) | x | n | x | x | 35 | n | n
SMILES | DUSP3 inh | GDH-TPI counter | RecA splice inh | SARS 3CLpro inh | CCHF vOTU inh-1 | Mtb FBA inh | CCHF vOTU inh-2
CC(=O)c1cccc(-c2ccnc3c2CC(C(=O)Nc2cccc(C(F)(F)F)c2)O3)c1 (configuration not stated) | x | n | x | x | 33 | n | n
O=C(Oc1cncc(Cl)c1)c1sccc1Cl | x | n | n | x | n | n | x
Cc1ccc(S(=O)(=O)N2[C@@H](c3ccc(C(C)(C)C)cc3)C(C(=O)O)=CC[C@H]2c2cccc(Cl)c2)cc1 | x | n | x | x | 38 | n | n
CC(C)(C)c1ccc(C(=O)OCc2c(-c3ccccc3)ncc3ccccc23)cc1 | x | n | x | x | 30.5 | n | n
Cc1ccc(S(=O)(=O)N=S(CCO)CCO)cc1 | n | n | n | n | n | n | x
CCCCC[C@@H](C)N1C[C@@H](COCc2ccccc2)Oc2cc(N3CCC[C@@H]3CO)ccc2S1(=O)=O | x | x | x | x | 34.6 | x | n
O=C(N/N=C/c1sc(N2CCOCC2)nc1-c1ccccc1)c1ccccc1O | n | n | n | n | n | n | x
COC(=O)[C@]1(Cc2ccccc2)N[C@H](CN(C)C(=O)Nc2ccccc2)[C@@H]2C(=O)N(Cc3ccccc3)C(=O)[C@@H]21 | x | n | x | x | 36.9 | n | n
CC(=O)c1cccc(NC(=O)C2(C)Cc3c(-c4cccc(C(F)(F)F)c4)ccnc3O2)c1 (configuration not stated) | x | n | x | x | 33 | n | n
CC1(C)CC(=O)C2=C(C1)Nc1[nH]c(=S)[nH]c(=O)c1C2c1ccccc1 (configuration not stated) | n | n | n | n | n | n | x
O=C(CSc1nnc(-c2ccc(Cl)cc2)n1C1CCCCC1)NN=Cc1c(O)ccc2ccccc12 | x | x | x | x | n | x | x
CC1(C(=O)Nc2ccc(F)cc2F)CCN1C(=O)CCC1CCCC1 (configuration not stated) | x | n | x | x | 33 | n | n
CC[C@]12c3[nH]c4cc(-c5ccco5)ccc4c3CCN1C(=O)[C@@H](CC(=O)NC/C=C(\C)CCC=C(C)C)C[C@@H]2C(=O)N1CCN(C(=O)C2CC2)CC1 | x | n | x | x | n | n | x
CCCc1cc(=O)[nH]c(SCC(=O)Nc2cc(S(=O)(=O)N(CC)c3ccccc3)ccc2Cl)n1 | x | n | x | x | 35 | n | n
Cc1ccc(S(=O)(=O)N/N=C2/CC(c3ccccc3)Oc3ccccc32)cc1[N+](=O)[O-] (configuration not stated) | n | n | n | n | 38 | n | n
